Experimental data reported in PubChem BioAssay AID1779 (Sanford-Burnham Center for Chemical Genomics, 2009).
The whole screen tested about 290,000 compounds, of which about 160 (0.055%) were called active. No stated cut-off is given here; in the data, active means inhibition above about 50%; inactive means the rest. The list comes from a sample in which actives are over-represented; it also holds similar structures and randomly drawn compounds.

target: Tyrosine-protein phosphatase non-receptor type 22 (Homo sapiens) (UniProt Q9Y2R2); test: PTPN22 lymphoid phosphatase activity blockers – biochemical, fluorescence intensity, uHTS (AID 1779); settings: recombinant LYP phosphatase, at 11.5 µM, hits give high values;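 further: plate controls were vehicle with enzyme for no effect and no enzyme for full effect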
Sequence (Q9Y2R2 whole entry, looked up): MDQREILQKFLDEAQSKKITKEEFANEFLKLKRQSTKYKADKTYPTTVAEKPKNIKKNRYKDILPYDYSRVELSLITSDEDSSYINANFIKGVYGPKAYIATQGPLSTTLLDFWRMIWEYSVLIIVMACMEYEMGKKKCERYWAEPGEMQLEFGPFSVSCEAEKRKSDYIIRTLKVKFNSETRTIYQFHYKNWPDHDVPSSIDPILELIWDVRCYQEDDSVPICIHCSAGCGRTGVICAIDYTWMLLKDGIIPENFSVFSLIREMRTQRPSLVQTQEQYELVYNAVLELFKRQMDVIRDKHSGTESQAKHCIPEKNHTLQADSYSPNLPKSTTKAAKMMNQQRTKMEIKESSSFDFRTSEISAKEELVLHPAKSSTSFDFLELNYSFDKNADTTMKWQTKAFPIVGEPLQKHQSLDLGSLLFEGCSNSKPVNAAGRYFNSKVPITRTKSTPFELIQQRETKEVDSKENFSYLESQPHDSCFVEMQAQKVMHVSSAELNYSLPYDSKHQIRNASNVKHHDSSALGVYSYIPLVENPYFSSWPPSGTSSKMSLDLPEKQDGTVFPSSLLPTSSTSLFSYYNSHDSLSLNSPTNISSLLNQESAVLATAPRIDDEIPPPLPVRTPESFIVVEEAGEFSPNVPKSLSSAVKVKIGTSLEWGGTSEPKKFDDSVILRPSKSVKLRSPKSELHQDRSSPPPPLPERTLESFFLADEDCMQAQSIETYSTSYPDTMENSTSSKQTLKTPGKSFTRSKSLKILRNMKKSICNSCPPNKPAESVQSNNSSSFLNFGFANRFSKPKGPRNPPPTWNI

inhibition, inactive:
CCc1nc(CNC(=O)c2cc(OC)c(OC)c(OC)c2)no1 -4.2%, COC(=O)C(C)n1cnc2c(nnn2-c2ccc(C)cc2)c1=O (configuration not stated) -13%, COC(=O)c1[nH]c2ccccc2c1NC(=O)c1ccccc1F -5.7%, Cc1ccc(NC(=O)c2cccc3ccccc23)cc1 -8.7%, c1ccc2c(CN3CCOCC3)csc2c1 -4.5%, COc1cc2c(cc1OC)C(C(=O)N1CCCC1)C(c1ccccc1F)N(C)C2=O (configuration not stated) -2.7%, Cc1c(N=Nc2ccc(O)cc2)c(=O)n(-c2ccccc2)n1C -2.3%, CCOC(=O)c1ccc2c(c1)C1C=CCC1C(C(=O)O)N2 (configuration not stated) 19.2%, CCC1CCCCN1CCCNC(=O)c1ccc(CS(=O)(=O)c2ccccc2C)o1 (configuration not stated) -13.2%, CCCN1C(=O)C(O)(CC(=O)c2ccc3c(c2)OCCO3)c2ccccc21 (configuration not stated) 3.1%, O=C(Cc1ccc([N+](=O)[O-])cc1)N1CCN(c2ccc([N+](=O)[O-])cc2)CC1 -5.9%, COc1cccc(N(C(=O)c2snc(C(N)=O)c2N)C(C(=O)NCC2CCCO2)c2cccs2)c1 (configuration not stated) -2%, COc1ccc(OC)c2c1nc1n2CCS1 -2.7%, O=[N+]([O-])c1cc(Cl)cc(/C=N/n2cnnc2)c1O 3.8%, CC1=NN(C(=O)c2ccc(Cn3cc([N+](=O)[O-])cn3)cc2)C(O)(C(F)(F)F)C1 (configuration not stated) -3.4%, CCOC(=O)N1CCN(c2cc(NCCC(=O)O)c3c4c(onc24)-c2ccccc2C3=O)CC1 3.3%, COc1ccc(/C=C2\SC(N)=NC2=O)cc1Br -4.5%, N=c1c(S(=O)(=O)c2ccc(Br)cc2)cc2c(=O)n3ccccc3nc2n1Cc1ccccc1 -5.4%, Cc1ccc2[nH]c(=O)cc(C(=O)OCC(=O)c3ccc(F)cc3)c2c1 1.2%, Cc1nc2ccccc2cc1C(=O)NCc1ccco1 1.1%, COc1ccc2c(C)cc(N3CCOCC3)nc2c1 -0.1%

inhibition, active:
COc1ccc(OCC(=O)N/N=C/c2ccc(OC)c(OC)c2C(=O)O)cc1 53.1%, Brc1ccc(C2Nc3cccc4cccc(c34)N2)o1 80.6%, Cc1ccccc1Cn1cc(NC(=O)c2nn(C)cc2Cl)cn1 60.2%, CCCc1nc2c(=O)n(C)c(=O)nc-2n(C)n1 79%, CCC1CCCCN1CCCNC(=O)c1ccc(CS(=O)(=O)Cc2ccccc2F)o1 (configuration not stated) 56.2%, Cc1ccc(C)n1-c1ccc(-c2ccn[nH]2)cc1 50%
